# Methyltransferases: Primary Screen for Target Class Profiling of Small Molecule Inhibitors of Methyltransferases; AID 1745853, 2022; 3.9% of 25,000 active; calls only at 40 µM; purified enzyme, MTase-Glo SAH luminescence; stronger effect = lower value; call rule not given here
#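 Each enzyme was reacted with SAM and its substrate, with compounds tested once at 40 uM; SAH formed was read by MTase-Glo luminescence.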
# MTase-Glo counter: counter-screen for methyltransferase inhibitors: coupling enzymes without methyltransferase; shares compounds with Methyltransferases; MTase-Glo coupled enzymes, SAH conversion luminescence, no MTase; Potency, µM (top dose mostly 57.3 µM), without a hit: at the top dose activity change, negative = inhibition, actives largely listed as inhibitors; 6% of 180 active; AID 1745851; active = well fitted inhibition curve with a large enough effect; inconclusive = small, poorly fitted or top-dose-only effect; note: potency is the fitted concentration of half-maximal effect
# Starred values were filed as active, the others as inactive; i = inactive; ? = inconclusive; + = active, no number; [ ] = another dose, or the depositor's remark. Only a selection was taken, and hits are over-represented in it overall. % is set by controls: 0 for no effect and ±100 for the full control effect.
SMILES,Methyltransferases,others
CCOc1ccc(-c2cc3n(n2)CC(C)(C(=O)NC2CCCCC2)N(c2ccccc2C)C3=O)cc1 (configuration not stated),i,
Cc1ccc(Cn2c(=O)c3ccc(C(=O)NC(C)C)cc3n3c(=O)n(Cc4ccccc4F)nc23)cc1,i,
Cc1cnc(C2CC2)n1C1CCCN(Cc2ccccc2)C1 (configuration not stated),+,MTase-Glo counter=-4.9%
CCOc1ccc(CN2C(=O)c3cc4sccc4n3CC2(C)C(=O)NC2CCCCC2C)cc1 (configuration not stated),i,
COc1ncccc1-c1cc2c(nc1OC)nc(CCc1ccccc1)n2C,i,
CCN(Cc1nccn1C)C(=O)c1ccc(N2CCC(COC)C2)nc1 (configuration not stated),i,
Cc1nccn1CCC1CCN(c2nccc(-c3ccccn3)n2)CC1,+,MTase-Glo counter=3.9%
Cc1cccc(NC(=O)Cn2nc3n(C)c(=O)c4ccc(C(=O)NC5CCCC5)cc4n3c2=O)c1,i,
O=C1COc2ccc(-c3cccc(O)c3)nc2CN1Cc1ccc(C(F)(F)F)cc1,+,MTase-Glo counter=1.9%[85.7 µM]
Cn1cc(-c2cc3c(ccn3Cc3ccncc3)c(N3CCOCC3)n2)cn1,+,MTase-Glo counter=-3.4%[85.7 µM]
COc1ccc(OC)c2c1cc1n2CC(C)(C(=O)NC2CCCCCC2)N(CCC(C)C)C1=O (configuration not stated),i,
Cc1ccc(C)c(NS(=O)(=O)c2ccc3[nH]c4c(c3c2)CCCC4)c1,i,
CC(C)(O)C1CC=C(C(=O)OC[C@H]2O[C@@H](Oc3cc(C(=O)O)cc(O)c3O)[C@H](O)[C@@H](O)[C@@H]2O)CC1 (some centres not stated),+,
Cc1cnc(CC2CCCN(S(=O)(=O)c3ccccc3)C2)n1CC1CC1 (configuration not stated),i,
C=C(C(=O)O)C1CC2=C(C)CCCC2(C)C[C@@H]1O (some centres not stated),i,
NS(=O)(=O)c1ccc(CCNc2nc3c(S(=O)(=O)c4ccccc4)nnn3c3ccccc23)cc1,i,
Cc1cnc(-c2cccnc2)n1C1CCN(S(=O)(=O)c2ccc3c(c2)OCCO3)CC1,i,
CCOc1ccc(CNS(=O)(=O)c2ccc3c(c2)n(C)c(=O)n3C)cc1OC,i,
Cc1ccc(-c2cc3c(ccn3C)c(C(=O)NCc3cccnc3)n2)cn1,i,
COc1cccc(C2c3cccn3-c3sc4c(c3CN2C(=O)Nc2cccc(C)c2)CCCC4)c1 (configuration not stated),i,
O=C(NCCCCN1CCN(c2cccc(Cl)c2Cl)CC1)c1cc2ccccc2s1,i,
Cn1ncc2c(N3CCN(S(N)(=O)=O)CC3)nc(C3CCCC3)nc21,+,MTase-Glo counter=?
CC1(C(=O)NC2CCCCC2)Cn2c(ccc2-c2ccccc2)C(=O)N1CCCN1CCOCC1 (configuration not stated),i,
O=C(/C=C/c1ccc(O)c(O)c1)OCCc1ccccc1,i,
Cc1cccc2nc(CNC(=O)c3cccc(C4CCNC4)c3)cn12 (configuration not stated),i,
SMILES,Methyltransferases,others
CCC(C(=O)NCc1ccccc1C)n1ccc2cc(S(=O)(=O)N3CCCCC3)ccc21 (configuration not stated),i,
CC(=O)N1CCN(C(=O)c2cn3cc(-c4ccc(F)cc4)sc3n2)CC1,i,
Cc1cc2c(cc1C1(c3ccc(C(=O)O)cn3)CC1)C(C)(C)CCC2(C)C,i,
Cn1c(=O)oc2cc(S(=O)(=O)N3CCCC(C(=O)N4CCC(Cc5nncn5-c5ccccc5)CC4)C3)ccc21 (configuration not stated),i,
CC1(C(=O)NC2CCCCCC2)Cn2c(ccc2-c2ccco2)C(=O)N1Cc1ccc2c(c1)OCO2 (configuration not stated),i,
COc1ccc2nc([C@H]3CCN(C4CCCCC4)C3)[nH]c2c1,+,MTase-Glo counter=-5.3%[85.7 µM]
OCCN1CCN(c2ccc(-c3nc(-c4cccc(C(F)(F)F)c4)no3)cn2)CC1,i,
CCCn1c(=O)c2cc(F)ccc2n2c(SCC(=O)N3CCN(c4ccc(F)cc4)CC3)nnc12,i,
Cc1cccc(NC(=O)CSc2nnc3n(CC(C)C)c(=O)c4ccccc4n23)c1,i,
COc1ccc(N2C(=O)CSc3c(c4ccccc4n3C)C2C(=O)NCCCOC(C)C)cc1 (configuration not stated),i,
Cc1cc(Cl)ccc1N1C(=O)c2cc(-c3ccccc3)nn2CC1(C)C(=O)NCc1ccccc1 (configuration not stated),i,
CC1(C(=O)NC2CCCC2)Cn2c(ccc2-c2ccco2)C(=O)N1CCCN1CCOCC1 (configuration not stated),i,
CCCC1c2ccc(C)n2CCN1C(=O)NC(CC(=O)OCC)c1ccccc1 (configuration not stated),i,
O=C1Cc2c([nH]c3ccc(Br)cc23)-c2ncccc2N1,+,
